Reference: PubChem BioAssay (NCI)
The panel holds about 83,000 compounds, 20% with a hit somewhere; the sample as a whole holds those more often.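 Negative percent growth values reflect cell death: -40 means 40% of the cells present at the start died, and -100 means all died.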 Activity calls are given as the source filed them. How the source made its calls: active means growth percent below 10; inactive means the rest.

Each compound was assayed on HL-60(TB) leukemia (assay: NCI-60 one-dose screen, 48 h (100 = growth as untreated, 0 = no growth, -100 = all killed)). Conditions: 10 µM unless noted.

| Structure (SMILES) | growth |
| --- | --- |
| CCOC(=O)c1sc2nc(-c3cccc(O)c3)nc(N3CCOCC3)c2c1C | 78.3% (inactive) |
| CCOC1=C(Cl)C(=O)C(OCC)=C(Cl)C1=O | 52.3% (inactive) |
| COC1=CC(=O)OC(c2ccc(OC)cc2)C1 (stereo unspecified) | 78.3% (inactive) |
| CCCN(CCC)c1ccc(/C=C/c2ccc3cc(OCC)ccc3n2)cc1 | 54.3% (inactive) |
| CC(=O)N1N=C(c2ccc(F)cc2)CC1c1sc(N(C)Cc2ccccc2)nc1Cl (stereo unspecified) | 109% (inactive) |
| Cn1ccc2c1CC1CN(Cc3ccco3)C(=O)C1C2C(=O)O (stereo unspecified) | 98.8% (inactive) |
| COc1cccc(Nc2ccnc3[nH]c4ccc([N+](=O)[O-])cc4c23)c1 | 35.4% (inactive) |
| CC1=C2[C@@H](CC1)[C@]1(C)O[C@@](C3CCNCC3)(C[C@H]1OC(=O)CO)[C@H]2OC(=O)/C=C/c1ccccc1 | 97.1% (inactive) |
| CCCC(C)(C)COC(=O)c1cccc(N)c1 | 57.8% (inactive) |
| COc1ccc2cc1Oc1ccc(cc1)C[C@H]1c3cc(c(OC)cc3CCN1C)Oc1c(OC)c(OC)cc3c1[C@H](C2)N(C)CC3 | 29.8% (inactive) |
| COc1cc(C2=N/C(=C\c3cc4ccccc4nc3Oc3ccccc3)C(=O)N2C(=N)N)cc(OC)c1OC | 77.2% (inactive) |
| O=C(CN1CCN(c2cc3c(cc2F)c(=O)c(C(=O)O)cn3C2CC2)CC1)Nc1ccc(C(=O)/C=C/c2ccccc2)cc1 | 40.9% (inactive) |
| CC/C(Cc1ccccc1)=C(\c1ccc(OCCN2CCCCCC2)cc1)c1ccc(OC(=O)NCc2ccccc2)cc1 | 37% (inactive) |
| COc1ccc(C2CC(c3cc(OC)c(OC)c(OC)c3)=NN2C(C)=O)cc1OCC(=O)Nc1nc2ccc(C(F)(F)F)cc2s1 (stereo unspecified) | 79.1% (inactive) |
| C=CCOC(=O)C1=C(C)N(CC)C(=O)N(CC)C1c1c(Cl)n(C)c2ccccc12 (stereo unspecified) | 96.9% (inactive) |
| CCOC(=O)c1c(NC(=O)c2ccc(C(C)(C)C)cc2)sc2cc(O)ccc12 | 67% (inactive) |
| Clc1ccc(-c2nc(-c3c[nH]c4ncccc34)cs2)cc1 | 87.4% [100 µM] (inactive) |
| O=C(/C=C/c1ccc(Cl)cc1)c1ccc(Nc2nc(NCCO)nc(Nc3ccc(Cl)cc3)n2)cc1 | 99.4% (inactive) |
| Cc1cc(O)c(C2=NN(c3ccc(S(N)(=O)=O)cc3)C(c3ccc(N(C)C)cc3)C2)c(C)c1Cl (stereo unspecified) | 24.1% (inactive) |
| C=C1CC2(OC1=O)C(=O)N(CCCCCCCN1C(=O)C3(CC(=C)C(=O)O3)c3ccccc31)c1ccccc12 (stereo unspecified) | 11.7% (inactive) |
| O=C(c1ccc(Cl)cc1)c1no[n+]([O-])c1C(=O)c1ccc(Cl)cc1 | -27.9% (active) |
| Cc1cccc(-c2cc(O)c(C(=O)N3CCOCC3)s2)c1 | 24.5% (inactive) |
| Nc1ncnc(N)c1NC(=O)c1ccc(OCc2ccccc2)cc1 | 108% (inactive) |
| Nc1ccc(Cl)c2c(=O)c3ccccc3[nH]c12 | 63.7% (inactive) |
| COC(=O)C12C3C(=O)N(c4ccc(OC)cc4)C(=O)C3C(c3cn(-c4ccccc4)nc3C)N1[C@H](c1cn(-c3ccccc3)nc1C)[C@@H]1C(=O)N(c3ccc(OC)cc3)C(=O)[C@@H]12 (stereo partly specified) | 106% (inactive) |
| O=C(Nc1cccc(Br)c1)Oc1ccc(Cl)c2cccnc12 | 3.1% [100 µM] (active) |
